# Measurements from PubChem BioAssay.
# Inconclusive results are not listed. Calls of active or inactive are those of the source.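 Rule for the calls, unless noted: active = inhibition over a set limit, the all-compound mean plus 3 SD, in both replicate runs; inconclusive = over that limit in just one replicate run; inactive = at or under that limit in both runs.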
# Legend:
# [1] = reducers of endogenous Her2 protein level, primary screen, SKBR3 breast tumor cells, AlphaScreen, ATP viability (AID 461;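 active = Her2 level under about 52% in both replicate screens, with viability over 70% of control, limit read from the data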;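 for Her2 level: lower value means less Her2 protein in the cells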;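 for viability: percent of carrier control wells set as 100% viability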); settings: 18-24 h, measured here: SKBR3 viability, ATP luminescence, at 10 µM
# [2] = biological target: Receptor tyrosine-protein kinase erbB-2 (Homo sapiens) (UniProt P04626); test: as above; settings: 18-24 h, at 10 µM, stronger effect = lower value
# Sequence of Receptor tyrosine-protein kinase erbB-2 (Homo sapiens) (P04626 whole entry, looked up): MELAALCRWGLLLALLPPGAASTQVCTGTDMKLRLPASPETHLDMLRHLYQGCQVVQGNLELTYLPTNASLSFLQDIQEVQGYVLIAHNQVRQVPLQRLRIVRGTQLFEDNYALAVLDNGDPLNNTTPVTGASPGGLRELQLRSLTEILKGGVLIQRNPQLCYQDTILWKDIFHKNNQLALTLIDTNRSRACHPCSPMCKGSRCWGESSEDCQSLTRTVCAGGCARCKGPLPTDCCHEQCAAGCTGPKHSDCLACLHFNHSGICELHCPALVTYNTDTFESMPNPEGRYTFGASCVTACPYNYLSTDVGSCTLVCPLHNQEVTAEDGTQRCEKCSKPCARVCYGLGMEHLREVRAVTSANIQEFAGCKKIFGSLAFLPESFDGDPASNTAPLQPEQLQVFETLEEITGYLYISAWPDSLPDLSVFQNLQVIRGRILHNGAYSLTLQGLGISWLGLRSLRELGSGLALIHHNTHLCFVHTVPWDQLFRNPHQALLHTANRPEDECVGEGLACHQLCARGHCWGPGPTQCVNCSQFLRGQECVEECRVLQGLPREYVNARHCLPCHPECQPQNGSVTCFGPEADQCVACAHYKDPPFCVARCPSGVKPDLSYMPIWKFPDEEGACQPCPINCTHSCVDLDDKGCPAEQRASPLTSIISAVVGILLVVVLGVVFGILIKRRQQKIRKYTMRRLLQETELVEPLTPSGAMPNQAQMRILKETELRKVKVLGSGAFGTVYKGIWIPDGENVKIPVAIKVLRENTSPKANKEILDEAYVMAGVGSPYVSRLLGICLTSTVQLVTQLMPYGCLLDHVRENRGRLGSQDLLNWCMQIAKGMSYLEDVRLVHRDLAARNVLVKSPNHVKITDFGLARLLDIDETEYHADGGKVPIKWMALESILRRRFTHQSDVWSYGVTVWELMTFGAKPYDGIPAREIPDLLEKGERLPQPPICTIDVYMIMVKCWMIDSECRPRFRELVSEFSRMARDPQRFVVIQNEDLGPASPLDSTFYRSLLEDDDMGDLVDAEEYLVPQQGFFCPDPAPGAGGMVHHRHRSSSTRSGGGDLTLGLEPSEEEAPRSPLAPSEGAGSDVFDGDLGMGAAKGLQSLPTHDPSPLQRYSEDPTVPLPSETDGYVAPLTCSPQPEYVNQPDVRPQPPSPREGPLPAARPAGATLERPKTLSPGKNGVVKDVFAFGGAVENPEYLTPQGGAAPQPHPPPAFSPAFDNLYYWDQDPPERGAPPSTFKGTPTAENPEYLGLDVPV
# [3] = SK-BR-3 cell growth inhibitors, pilot screen, 24 h, human (AID 572;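 active = viability at or below 10% of carrier control in both of two separate runs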;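 note: compound exposure lasted between 18 and 24 h rather than exactly 24 h; 100% = carrier-treated control wells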); settings: SK-BR-3 viability, CellTiter-Glo luminescence, at 10 µM, stronger effect = lower value
# [4] = HUVEC growth inhibition – cell-based, human, primary screen (AID 575;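 active = viability at or below 30% in both replicate assays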;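 note: 100% = median of untreated cell wells with 0.1% DMSO on each plate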); settings: HUVEC proliferation, CellTiter-Glo luminescence, 72 h; at 10 µM; stronger effect = lower value
# [5] = growth inhibitors of H69AR lung tumor, primary screen, human, duplicate replicates (AID 580;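 active = viability at or under a set limit in both replicates, limit being median viability minus 3 SD, cut at about 48% in these data, passing the limit was not always enough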;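 note: 100% = mean luminescence of untreated wells and 0% = no signal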); settings: H69AR lung tumor cells viability, ATP luminescence, 72 h; at 10 µM; stronger effect = lower value
# [6] = reversal of MRP1-mediated doxorubicin resistance, pilot screen, H69AR cells, doxorubicin co-treatment (AID 601;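 active = viability loss from added drug above about 55%, and viability with drug at most 40%, in both replicates, limit read from the data, passing the limit was not always enough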); settings: CellTiter-Glo, 72 h, at 10 µM; for differential viability (reversal): stronger effect = higher value
# [7] = 384-well plate pilot, post-Golgi transport modulator project, inhibition of yeast transport mutant growth (AID 636; in the data active = inhibition above about 31%); settings: absorbance 615 nm, about 18 h, stronger effect = higher value
# [8] = growth suppression of yeast trafficking mutant, preliminary HTS, modulators of trafficking downstream of Golgi apparatus project, 1536-format plate, OD 615 nm (AID 637; in the data active = inhibition above about 30%); settings: yeast transport mutant growth, absorbance 615 nm, 18 h; stronger effect = higher value
# [9] = OD615 S. cerevisiae growth inhibition, permissive medium, pilot counter-assay, permissive growth control for S. cerevisiae lifespan shortening project (AID 705;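 active = growth inhibition above 25% in both replicates, a cutoff set 3 SD above the mean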); settings: OD615, 24 h, at 10 µM, stronger effect = higher value
# [10] = Restrictive medium S. cerevisiae growth inhibition, OD615, pilot screen of yeast lifespan reduction project, restrictive growth control (AID 706;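 active = growth inhibition above a set limit, 3 SD over mean compound inhibition, in both replicates, cut at about 43% in these data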;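 note: modified DeaD lifespan yeast strain shifted to restrictive glucose medium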); settings: OD615, 48 h, at 10 µM, stronger effect = higher value
# [11] = viability gain of MRP-1-high H69AR cells under doxorubicin, pilot screen, MRP-1 activator project, CellTiter-Glo, duplicate (AID 807;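 active = viability increase at or above a cutoff of the median across tested compounds plus 3 SD, cut at about 8.5% in these data, passing the limit was not always enough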;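 note: compound pretreatment 18-22 h then 72 h combined with doxorubicin; 0% = doxorubicin alone and 100% = vehicle without doxorubicin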); settings: H69AR viability with doxorubicin, CellTiter-Glo luminescence; at 10 µM; stronger effect = higher value
# [12] = growth suppression of beta-catenin knockout HCT116, pilot screen, human colon tumor cells (AID 823;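 active = cell viability at or below a set limit in both duplicate runs, the limit being the all-compound median minus 4 SD, cut at about 23% in these data, passing the limit was not always enough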;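 note: 0% = wells killed by 20 µM Hyamine and 100% = untreated DMSO cell wells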); settings: CellTiter-Glo, 60 h, at 10 µM, stronger effect = lower value
# [13] = growth suppression of PTEN-deleted HCT116, pilot screen, cell-based, HCT116 clonal line, CellTiter-Glo (AID 824;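 active = viability at or below 27.92% in each of two runs, the all-compound median minus 4 SD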;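 note: 0% = 20 µM Hyamine control and 100% = vehicle cell control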); settings: 60 h, at 10 µM, stronger effect = lower value
# [14] = inhibitors of the yeast RAM network, pilot screen, dse1pr::URA3 reporter, 5-FOA selection (AID 869);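 note: 0% = DMSO wells with no growth and 100% = 10 µM 1-NA-PP1 with full growth; RAM network block rescues cells from 5-FOA so hits raise OD615 growth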; settings: S. cerevisiae dse1pr::URA3 5-FOA growth, OD615, 2 d; at 10 µM; stronger effect = higher value; strain carries analog-sensitive mutant Cbk1 kinase
# [15] = RAM signaling pathway blockade in yeast – S. cerevisiae, Pdr1DBD-CYC8 efflux-inhibited sensitized strain, primary screen (AID 1298;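 active = RAM network inhibition above 8.4% in each of two replicates, 3 SD over the compound average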;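 note: 0% = DMSO untreated cells without growth and 100% = 10 µM 1-NA-PP1 full growth; higher means more yeast growth rescued from 5-FOA killing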); settings: S. cerevisiae cbk1-as DSE1-URA3 strain, 5-FOA growth OD615, 2 d; at 50 µM; stronger effect = higher value
# [16] = H69AR cells + 2 uM doxorubicin, measured here: viability with 2 uM doxorubicin, stronger effect = lower value
# [17] = H69AR cells, compound alone cytotoxicity
Compound,viability [1],Her2 level [2],viability [3],viability [4],viability [5],differential viability (reversal) ([6]; H69AR cells + 2 uM doxorubicin),"viability [6, 16]","viability [6, 17]",inhibition [7],inhibition [8],growth inhibition [9],growth inhibition [10],viability increase [11],viability [12],viability [13],inhibition [14],RAM network inhibition [15]
COc1cccc(C2CC(=O)Nc3cc4c(cc32)OCCO4)c1OC(C)C (stereo not given),99%,88.5% (inactive),99% (inactive),84.6% (inactive),41.2% (active),-29.5% (inactive),70.7%,41.2%,-1.2% (inactive),-3.61% (inactive),-3.68% (inactive),0.265% (inactive),-4.91% (inactive),65.7% (inactive),65% (inactive),0.76% (inactive),2.97% (inactive)
N#Cc1ccc(-c2csc(NC(=O)C3CC3)n2)cc1,95.5%,91% (inactive),95.5% (inactive),109% (inactive),91.9% (inactive),6.75% (inactive),85.1%,91.9%,-2.93% (inactive),0.16% (inactive),-18.1% (inactive),-2.02% (inactive),3.47% (inactive),103% (inactive),88.9% (inactive),2.53% (inactive),4.29% (inactive)
C=CCn1c(SC(C)C(=O)NC2(C#N)CCCCC2)nnc1-c1ccc(OC)cc1 (stereo not given),90%,73.5% (inactive),90% (inactive),109% (inactive),92.2% (inactive),13.9% (inactive),78.3%,92.2%,-7.07% (inactive),-5.25% (inactive),-4.51% (inactive),-9.22% (inactive),-2.25% (inactive),90% (inactive),87.7% (inactive),1.29% (inactive),0.47% (inactive)
COc1ccc(CCNc2oc(COc3ccccc3Cl)nc2C#N)cc1OC,90%,87% (inactive),90% (inactive),56.8% (inactive),92.2% (inactive),-4.1% (inactive),96.3%,92.2%,-1.6% (inactive),-1.83% (inactive),-10% (inactive),-0.295% (inactive),-1.73% (inactive),88.5% (inactive),73.2% (inactive),1.5% (inactive),2.3% (inactive)
CC(=O)NC(C)c1nc2ccccc2n1C(C)C (stereo not given),90%,106% (inactive),90% (inactive),88.1% (inactive),93.9% (inactive),12.4% (inactive),81.5%,93.9%,-2.8% (inactive),-2% (inactive),-5.54% (inactive),-15.8% (inactive),-2.65% (inactive),84.8% (inactive),90% (inactive),3.16% (inactive),-0.31% (inactive)
COc1ccc(-n2c(Cc3cccn3C)nnc2SCC(=O)Nc2ccccc2)cc1,88.5%,104% (inactive),88.5% (inactive),99% (inactive),82.2% (inactive),-6.77% (inactive),88.9%,82.2%,-5.87% (inactive),4% (inactive),1.29% (inactive),15.6% (inactive),-2.51% (inactive),99.5% (inactive),85.3% (inactive),2.68% (inactive),2.14% (inactive)
CCC1CCCCN1CCCNC(=O)CC1Oc2ccc(C)cc2NC1=O (stereo not given),110%,97.5% (inactive),110% (inactive),74.3% (inactive),89.1% (inactive),-3.82% (inactive),92.9%,89.1%,-2.27% (inactive),-0.49% (inactive),2.28% (inactive),0.165% (inactive),-3.12% (inactive),95% (inactive),91.1% (inactive),1.57% (inactive),2.53% (inactive)
CC1(C)CC(=O)C=C(Nc2ccc(OCC(F)(F)C(F)F)cc2)C1,95%,104% (inactive),95% (inactive),92.8% (inactive),103% (inactive),12.9% (inactive),89.9%,103%,0.38% (inactive),-12.3% (inactive),-3.99% (inactive),5.75% (inactive),1.17% (inactive),89.5% (inactive),90.2% (inactive),-0.6% (inactive),3.07% (inactive)
CC(=O)NC(CCS(C)(=O)=O)C(=O)Nc1cccc(C)c1C (stereo not given),89.5%,93.5% (inactive),89.5% (inactive),86.8% (inactive),75.9% (inactive),-15.4% (inactive),91.3%,75.9%,-5.2% (inactive),4.33% (inactive),-7.1% (inactive),-8.2% (inactive),0.19% (inactive),105% (inactive),100% (inactive),0.395% (inactive),3.33% (inactive)
COc1ccc(C)cc1S(=O)(=O)N1CCN(S(=O)(=O)c2cc(C)ccc2OC)CC1,110%,114% (inactive),110% (inactive),96.5% (inactive),95% (inactive),-0.24% (inactive),95.2%,95%,-5.47% (inactive),-9.03% (inactive),-15.6% (inactive),-26.2% (inactive),-0.01% (inactive),93.8% (inactive),90.9% (inactive),2.31% (inactive),3% (inactive)
